VACV Venus inh = qHTS for Stage-Specific Inhibitors of Vaccinia Orthopoxvirus: Venus Reporter Primary qHTS. Vaccinia virus Venus reporter expression, fluorescence. Potency, µM (highest dose often 36.5 µM), inactives show at the highest dose activity change, negative = inhibition, actives largely listed as inhibitors. hit rate 0.46% among 330,000. AID 720580, 2013; calls by dose curve; tested in A549 cells; further: nearly all actives have a fitted effect of over 30% in size
MARV entry inh = qHTS for inhibitors of binding or entry into cells for Marburg Virus. Marburg virus pseudotyped entry inhibition, cell reporter. Potency, µM (doses to about 37.8 µM), without a hit: top-dose activity change, negative = inhibition, most hits filed as inhibitors. hit rate 1.8% among 300,000. AID 540276, 2011; calls by dose curve; tested in HEK293 cells
Vaccinia mCherry = qHTS for Stage-Specific Inhibitors of Vaccinia Orthopoxvirus: mCherry Reporter Primary qHTS; Vaccinia virus mCherry reporter infection, fluorescence; Potency, µM (titrated, usually from 36.5 µM), for inactives: at the top dose activity change, negative = inhibition, hits mostly inhibitors; hit rate 0.63% among 310,000; AID 720579, 2013; calls by dose curve; tested in A549 cells; further: nearly all actives have a fitted effect of over 35% in size
Lassa entry inh = qHTS for Inhibitors of binding or entry into cells for Lassa Virus | Lassa virus pseudotype entry inhibition, cell reporter | Potency, µM (top dose mostly 37.9 µM), inactives show at the top dose activity change, negative = inhibition, most hits filed as inhibitors | hit rate 1.2% among 300,000 | AID 540256, 2011; calls by dose curve; tested in HEK293 cells; further: nearly all actives have a fitted effect of over 50% in size
FMDV antiviral = High Throughput Screening for Foot and Mouth Disease Virus Antivirals; Potency, µM (top dose mostly 57.9 µM), without a hit: at the top dose activity change, negative = inhibition, hits mostly inhibitors; hit rate 1.2% among 410,000; AID 1159524, 2015; FMDV antiviral cell-based qHTS; calls by dose curve; tested in HEK293T cells; further: read-out not given here; nearly all actives have a fitted effect of over 45% in size
* hit, by the source's call; i = inactive; ? = inconclusive; nt = no result given; ! = a repeat was not active; [ ] = remark or other dose. Compounds with a hit are over-represented: about 3.2% of the library has one in this group of screens. On the % scale 0 is the no-effect control and ±100 the full control effect; potency means the concentration at half of the fitted maximal effect.

SMILES	VACV Venus inh	MARV entry inh	Vaccinia mCherry	Lassa entry inh	FMDV antiviral
CCN(CCNC(=O)Nc1ccc(Cl)cc1)c1ccccc1	?	?	nt	16µM*	?
CCn1c(-c2nonc2N)nc2cnc(Oc3cccc(NC(=O)c4ccc(OCCN5CCOCC5)cc4)c3)cc21	nt	nt	nt	20µM*	nt
CC(=O)c1ccc(N2CCN(C(=O)CCS(=O)(=O)c3ccc4c(c3)NC(=O)CS4)CC2)cc1	nt	nt	nt	nt	0%
C=C(CCC(=O)c1ccccc1)C(=O)c1ccccc1	?	?	-17%	?	?
CCN1CCc2c(C#N)c(NCc3ccccc3)nc(N(CC)CC)c2C1	nt	?	nt	15µM*	?
COc1ccc(Br)cc1/C=C/C(=O)c1ccc(NC(C)=O)cc1	5.6µM*	?	4.5µM*	4µM*	10µM*
CCN(CC)C(=O)c1sc2c(c1C)c(=O)n(CCc1ccccc1)c(=O)n2Cc1cccc(Cl)c1	-25%	nt	-29%	6.3µM*	?
C#CCN(Cc1nc(N2CCOCC2)c2ccc(Cl)cc2n1)Cc1ccco1	6%	nt	-8%	nt	-7%
O=[N+]([O-])c1ccc(O)c(/C=N/Nc2nc3ccccc3[nH]2)c1	?	2.8µM*	8.9µM*	3.5µM*	11%
COc1cc(CNC(C)(C)CO)ccc1OCC(=O)NC(C)(C)C	-11%	?	-13%	4%	-12%
Cc1ccccc1-n1c(SCC(=O)N/N=C/c2c(C)nn(-c3ccccc3)c2C)nc2ccccc2c1=O	?	7.3µM*	-27%	?	-23%
O=C(NC(c1ccc(-c2ccccc2)cc1)c1cnccn1)C1CCN(Cc2ccc(Cl)c(Cl)c2)CC1 (stereo not given)	-20%	nt	4%	nt	-10%
COc1cc2c(cc1OC)[C@@H]1O[C@](c3ccsc3)(C2)Oc2cc(C)n(Cc3ccccc3)c(=O)c21	nt	-14%[14.2 µM]	nt	nt	nt
CN(CC(=O)Nc1ccccc1-c1ccccc1)Cc1ccccc1Cl	-6%	11µM*	-1%	-8%	-23%
COC(=O)c1cc2oc3ccccc3c2n1Cc1c(F)cccc1Cl	-17%	-4%[46.1 µM]	-15%	nt	-16%
COC(=O)c1ccc(COc2ccccc2/C=C(\C#N)C(=O)Nc2c(C)cccc2C)cc1	-27%	11µM*	-10%	?	11µM*
COc1ccc(NCC(=O)N/N=C/C=C\c2ccccc2)cc1	-4%	3%	-18%	?	15%
Clc1ccc(-n2ncc3c(N4CCCC4)ncnc32)cc1	-11%	?	-2%	?	10µM*
CN(C)S(=O)(=O)Oc1cccc(C(=O)Nc2ccc(Cl)cc2)c1	nt	?	nt	15µM*	-29%
CCN(CC)c1ccc(CNc2nc3ccccc3n2CCN2CCOCC2)cc1	-19%	11µM*	-21%	-22%[46.1 µM]	-26%
CC(=O)c1ccc(NC(=O)C(C)N2CCN(C/C=C/c3ccccc3)CC2)cc1 (stereo not given)	-9%	-14%[14.2 µM]	-11%	19%	?
COc1cccc(-c2nc(S(=O)(=O)c3ccc(Cl)cc3)c(NCc3ccccc3)o2)c1	-5%[7.34 µM]	4%[46.1 µM]	-1%[7.34 µM]	?	0%
Cc1ccc2[nH]c(=O)c3cc(C(=O)NCCC(C)C)sc3c2c1	nt	nt	nt	nt	-27%
COc1ccc(C2=Nn3c(nnc3-c3ccncc3)SC2)cc1	nt	?	nt	-19%	4%
O=S(Cc1ccc(Br)cc1)Cc1nnc(SCc2c(Cl)cccc2Cl)n1-c1ccccc1 (stereo not given)	?	?	?	?	28µM*
SMILES	VACV Venus inh	MARV entry inh	Vaccinia mCherry	Lassa entry inh	FMDV antiviral
O=C(c1cccnc1)C1CCCN(Cc2ccc3c(c2)CN(C(=O)c2ccc4[nH]ccc4c2)CCO3)C1 (stereo not given)	10%	nt	-2%	nt	-10%
O=C(/C=C/c1ccc(Cl)cc1Cl)Nc1cccc(S(=O)(=O)NC2=NCCC2)c1	nt	13µM*	nt	15µM*	-36%
Fc1ccc(-c2nn(-c3ccccc3)cc2CNCc2ccccc2)cc1	-29%	?	?	?	85%
Clc1cccc(N/N=C/c2ccc(N3CCOCC3)cc2)c1	-7%	17%	-9%	12%	28%
COc1ccc(N/C(=N/c2nc(C)cc(C)n2)NC(=O)C(C)C)cc1OC	nt	8%	nt	nt	nt
O=C(NC1CCN(Cc2ccccc2)CC1)c1ccccc1Cl	nt	nt	nt	nt	5%
Cc1cc(Nc2cccc(C(F)(F)F)c2)nc2ccc(NC(=O)c3cccnc3)cc12	11µM*	nt	10µM*	?	28µM*
O=C(NCc1nnc(SCC(=O)N2CCOCC2)o1)c1c(F)cccc1Cl	4%	19%[46.1 µM]	-6%	-4%	1%
Cc1cc2cc(C(c3nnnn3C3CCCC3)N(Cc3cccnc3)Cc3ccco3)c(=O)[nH]c2cc1C (stereo not given)	-21%	4.1µM*	-10%	?	?
Oc1[nH]c2c(Cl)cc(Cl)cc2c1N=NC(=S)NCC1CCCO1 (stereo not given)	-12%	?	i	?	25µM*
CC(C)c1nc(SCC(=O)N2CC(=O)Nc3ccccc32)c2ccccc2n1	?	?	?	?	16µM*
Cc1ccc(C(C(=O)NC(C)(C)C)N(Cc2cccs2)C(=O)c2ccc3c(c2)OCCO3)cc1 (stereo not given)	-13%	?	i	?	0%
CCCOC(=O)c1cccc(Nc2nc(-c3cccnc3)nc3ccccc23)c1	?	10µM*	?	?	25µM*
CCCCOc1ccc(-c2nnc(-c3ccncc3)o2)cc1	nt	?	nt	?	-11%
CN(C)c1c2ccccc2nc2c(F)c(F)c(F)c(F)c12	nt	nt	nt	nt	28µM*
C#CCOc1cc(C2C3=C(COC3=O)Nc3cc4c(cc32)OCO4)ccc1OC (stereo not given)	nt	nt	nt	nt	-21%
O=C1C(=O)N(CCN2CCOCC2)C(c2ccccn2)/C1=C(/O)c1ccc(F)cc1 (stereo not given)	13%	2%	5%	8%	12%
CCOc1ccc(N(C)C(=O)CS(=O)(=O)c2cccc3nsnc23)cc1	7%	nt	-1%	-6%[46.1 µM]	-3%
O=C(NCCc1cccs1)c1ccc(Cl)cc1	-27%	?	-7%	5.6µM*	-10%
CN(C)c1ccc(NC(=O)CSc2nc(N)c(C(=O)Nc3ccc(N(C)C)cc3)s2)cc1	4µM*	?	4µM*	?	?
CC1(C)N=C(SCC(=O)Nc2ccccc2)C(c2ccc(Cl)cc2)=N1	-29%	?	?	?	18µM*
Cc1ccccc1C(=O)N/N=C/c1ccc([N+](=O)[O-])s1	?	4.1µM*	-22%	-24%	nt
Ic1ccc(Nc2nc(NCCN3CCOCC3)nc(N3CCOCC3)n2)cc1	-29%	nt	?	nt	nt
Cc1nc(N2CCN(C)CC2)c2c3c(sc2n1)CCCC3	nt	nt	nt	nt	-19%
Cc1ccccc1-c1ccc(C(=O)NCc2ccccc2)o1	?	11%	-16%	?	50%
Cc1ccnc(NC(=O)/C=C/c2ccccc2Cl)c1	3%	2.6µM*	-12%	?	?
NC(=S)N=Nc1c(O)[nH]c2ccc(F)cc12	3.5µM*	2%	5µM*	-4%	-4%
CCC(=O)N1c2ccc(S(=O)(=O)NCc3ccc(F)cc3)cc2CC1C (stereo not given)	-11%	-16%[46.1 µM]	-17%	-25%[46.1 µM]	20%
